Screening results from PubChem.
USP28 inh: inhibitors of human USP28 deubiquitinase; Q96RU2; purified USP28, Ub-rhodamine cleavage fluorescence, 30 min; inhibition, % at 25 µM; hit rate 3% among 47,000; AID 1645857
USP7 block: blocks human USP7 ubiquitin-rhodamine cleavage. inhibition, % at 20 µM. purified USP7, Ub-rhodamine cleavage fluorescence. Q93009. hit rate 0.3% among 47,000
USP30 block: human USP30 deubiquitinase inhibition. Q70CQ3. purified USP30, Ub-rhodamine cleavage fluorescence. inhibition, % at 25 µM. hit rate 5.3% among 47,000. AID 1645860
USP17 inh: inhibitors of human USP17 deubiquitinase; hit rate 6.5% among 47,000; AID 1645855; inhibition, % at 50 µM; A8MUK1; purified USP17, Ub-rhodamine cleavage fluorescence, 3 h
USP8 inh: human USP8 deubiquitinase inhibition | purified USP8, Ub-rhodamine cleavage fluorescence, 30 min | inhibition, % at 20 µM | hit rate 4.2% among 47,000 | AID 1645853
USP10 block: human USP10 deubiquitinase inhibition; hit rate 1.1% among 47,000; inhibition, % at 20 µM; Q14694; AID 1645856; purified USP10, Ub-rhodamine fluorescence, 60 min
Numbers without * were called inactive; i = inactive; nt = no result given. Only some compounds are listed: those with a hit (about 13% of all), similar ones and a draw of the others. Cut-off read from the data, not from the text of the source: active = inhibition above about 30%; inactive = the rest.

SMILES	USP28 inh	USP7 block	USP30 block	USP17 inh	USP8 inh	USP10 block
COc1cccc(-n2cnc3cc(C(=O)NC4CC4)ccc3c2=O)c1	-4	-7	-14	73*	92*	2
CC(C)(C)c1ccc(N(CC(N)=O)S(C)(=O)=O)cc1	3	1	34*	11	-20	-1
O=C(Nc1ccc(F)cc1F)c1csc(-c2ccccc2)n1	15	9	21	83*	9	-1
COc1ccc(CNC(=O)c2snc(-c3ccccn3)c2N)cc1	26	3	27	26	13	1
COc1ccccc1-c1noc(Cn2ccn3nc(-c4ccc(F)cc4)cc3c2=O)n1	-5	3	-32	-5	-7	-10
CC(Nc1ccc(Oc2ccccc2)cc1)C(=O)Nc1ccc2c(c1)OCO2 (centres undefined)	10	2	30*	22	27	9
c1ccc(CN2CCN(c3nccn4nc(-c5ccccc5)cc34)CC2)cc1	-8	8	-51	-10	8	2
CC(NC(=O)c1ccccc1)c1nc2ccccc2n1CC(=O)Nc1ccc2c(c1)OCO2 (centres undefined)	15	27	49*	54*	74*	56*
Cc1ccc(NC(=O)N2CCC3(CC2)NC(=O)C(CC(C)C)NC3=O)cc1 (centres undefined)	17	3	46*	43*	21	2
O=C(Nc1c2c(nn1-c1ccc([N+](=O)[O-])cc1)CS(=O)(=O)C2)c1cccs1	6	-4	23	-5	-62	5
COc1ccc(C)cc1NC(=O)N1CCC2(CC1)NC(=O)N(Cc1ccc(C)cc1)C2=O	2	-6	7	-2	5	-2
COc1ccc2c(C)c(CC(=O)N[C@@H](CSCc3ccccc3)C(=O)O)c(=O)oc2c1OC	-1	0	0	-7	-2	2
CC(C)c1cc(Nc2cccc(F)c2)n2nc(-c3cccnc3)nc2n1	6	0	53*	34*	16	0
COc1ccc(-c2cc3c(=O)n(CC(=O)Nc4ccccc4F)ccn3n2)cc1OC	-3	3	9	70*	-2	-1
CN(C)C(=O)N1CCC2(CC1)CNCc1ccccc12	-10	1	-32	nt	-46	-1
Cn1c(CNC(=O)Cc2ccccc2)nc2ccccc21	9	-2	2	-7	-13	-1
COc1cc2c(=O)n(Cc3ccccc3)c(=O)n(CC(=O)N3CCCc4ccccc43)c2cc1OC	9	7	34*	25	20	28
CC(C)=CCC/C(C)=C/CC/C(C)=C/Cc1c(C)cc(O)cc1O	32*	8	27	39*	8	19
N#Cc1cc([N+](=O)[O-])ccc1NCC1COc2ccccc2O1 (centres undefined)	47*	-16	-41	-8	-2	4
CC(=O)N1CCCC[C@H]2[C@@H]1[C@H](c1ccccc1)CN2C(=O)c1ccno1	0	0	5	-8	-67	-1
CCC(CC)C(=O)N1CCN(c2ccc(NCc3ccccc3)nn2)CC1	-7	1	-3	-36	4	1
Cc1ccccc1S(=O)(=O)N1CCC2(C1)Nc1cccnc1NC2=NCc1ccccc1 (centres undefined)	-196	-12	i	-69	-104	-3
COc1ccc(NC(=O)COc2cc(C)nc(-c3ccc(C)cc3)n2)c(OC)c1	12	4	58*	63*	46*	30*
CCOC(=O)c1c2ccc(OCC(=O)NCc3ccco3)cc2n2ccccc12	-29	-71	-185	20	63*	-6
O=C(NC(Cc1ccccc1)c1nc2ccccc2[nH]1)c1ccc(-n2cnnn2)cc1 (centres undefined)	2	-2	19	11	43*	1
NC(=O)c1nc(-c2cccc(F)c2)nc2c1[nH]c(=O)n2C1CCCCC1	-13	-8	-16	51*	-16	-7
O=C(CC1C(=O)Nc2nc(-c3ccccc3)nn21)Nc1ccc(Cl)c(C(F)(F)F)c1 (centres undefined)	-3	3	-8	-4	-3	15
O=C(NCCc1nc(-c2ccc3c(c2)OCO3)n[nH]1)c1cccc(Br)c1	13	0	11	38*	10	1
COc1cccc2cc(-c3nnc(SCC(=O)c4ccc(F)cc4)n3C)oc12	1	3	9	nt	39*	18
CN(CC(=O)Nc1cccc(Cl)c1)Cc1nc2ccccc2c(=O)[nH]1	-6	-6	-23	-14	-26	-2
